High-throughput results deposited in PubChem by National Center for Advancing Translational Sciences (NCATS).
Compounds with a hit are over-represented: about 11% of the library has one in this group of screens.
HPGD inh – inhibitors of human 15-hydroxyprostaglandin dehydrogenase (HPGD) | purified HPGD, NADH fluorescence kinetic, PGE2 substrate | Potency, µM, for inactives: top-dose activity change, negative = inhibition, usual class: inhibitors | P15428 | hit rate 4.3% among 150,000 | AID 894; further: potency means the concentration at half of the fitted maximal effect
Target sequence (P15428 whole entry, looked up): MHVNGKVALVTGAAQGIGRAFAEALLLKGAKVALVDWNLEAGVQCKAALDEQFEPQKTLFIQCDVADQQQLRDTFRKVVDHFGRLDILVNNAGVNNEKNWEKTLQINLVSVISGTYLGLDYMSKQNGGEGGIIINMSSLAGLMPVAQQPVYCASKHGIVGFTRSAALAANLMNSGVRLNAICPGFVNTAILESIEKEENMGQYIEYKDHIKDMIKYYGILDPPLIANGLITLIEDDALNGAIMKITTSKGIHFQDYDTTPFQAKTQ
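20 nM HPGD preincubated 15 min at room temperature with compound in 50 mM Tris-HCl pH 8, 0.01% Tween 20. Started with 1 mM NAD+ and 30 uM prostaglandin E2; NADH fluorescence (360/450 nm) read 5 times over 30-s intervals, last minus first.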
IMPase cell inh – IMPase inhibition in cells | P97697 | CHO-M1 cells, IP1 accumulation, HTRF TR-FRET ratio | inhibition (IP1 accumulation), % at 46.1 µM | 120,000 tested, under 10 active; active means well fitted curve in the direction sought with a large enough effect in the signal ratio, not every such curve was filed as active; inconclusive means small, poorly fitted or top-dose-only effect, or a change in a side signal; inactive means no such curve, though single readings can be large or run the other way; the % refers to the signal ratio;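 further: cells stimulated with carbachol in lithium chloride buffer; plate controls were DMSO basal wells for no effect and reference inhibitor wells for full effect; higher means more IMPase inhibition seen as more IP1 and lower FRET ratio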
Target sequence (P97697 whole entry, looked up): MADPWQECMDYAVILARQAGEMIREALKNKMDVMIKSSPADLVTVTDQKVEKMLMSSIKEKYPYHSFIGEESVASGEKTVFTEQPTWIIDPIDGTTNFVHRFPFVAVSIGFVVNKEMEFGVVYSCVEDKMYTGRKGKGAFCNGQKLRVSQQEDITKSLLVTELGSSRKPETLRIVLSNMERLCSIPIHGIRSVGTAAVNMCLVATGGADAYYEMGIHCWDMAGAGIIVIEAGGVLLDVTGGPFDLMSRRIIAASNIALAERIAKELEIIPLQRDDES
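Elevated IP1 in lysates lowers TR-FRET signal (665/620 ratio and 620 channel reported). Cells were CHO-M1, given carbachol (50 uM as added) plus 50mM LiCl, pH 7.4, 30 min, 37C; compounds titrated up to 46 uM; AC50 by Hill equation.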
IMPase Li cell – cell-permeable IMPase inhibitors with lithium potentiation; AID 1457; Potency, µM (highest dose often 59.4 µM), for inactives: at the highest dose activity, negative = IMPase inhibition, most hits filed as inhibitors; CHO-M1 cells, IP1 TR-FRET (IP-One), carbachol + lithium; hit rate 0.35% among 210,000; active means well fitted curve in the direction sought with a large enough effect; inconclusive means small, poorly fitted or top-dose-only effect, or another doubt; inactive means no such curve, though single readings can be large; an effect the other way counts as inactive or inconclusive;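 further: IP1 builds up when IMPase is blocked and the TR-FRET signal falls; potency means the concentration at half of the fitted maximal effect; plate controls were basal vehicle for no effect and high inhibitor control for full effect; nearly all actives have a fitted effect of over 50% in size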
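Lithium-sensitised IP1 accumulation assay; M1-expressing CHO cells treated 30 min at 37C with compound. Competitive antibody detection by time-resolved FRET followed a 10 min room-temperature lysis step.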
PNC inhibitor – perinucleolar compartment assembly inhibition; PC3M PTB-GFP, PNC prevalence imaging, 16 h; stronger effect = lower value; activity change (PNC), negative = inhibition, % at 10 µM; hit rate 3.1% among 140,000;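 active means readout at or below -70, meaning at least 70% loss of cells showing the perinucleolar compartment, a nuclear body marking cancer cells; inconclusive means readout between -30 and a set limit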;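 further: plate controls were DMSO wells for no effect and camptothecin positive control wells for full effect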
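PC3M cells stably expressing PTB-GFP, 750–1000 cells/well, treated 16 h at 37 °C with compound (23 nl of library stock), in duplicate. After paraformaldehyde fixation and Hoechst stain, imaged at 20x; PNC prevalence scored by image analysis.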
ALOX12 inhib – 12-hLO (ALOX12) enzyme inhibition; P18054; purified 12-hLO, xylenol orange hydroperoxide absorbance; Potency, µM (doses to about 57.1 µM), for inactives: at the top dose activity change, negative = inhibition, usual class: inhibitors; hit rate 0.12% among 150,000; active means well fitted curve in the direction sought with a large enough effect; inconclusive means small, poorly fitted or top-dose-only effect, or another doubt; inactive means no such curve, though single readings can be large; an effect the other way counts as inactive or inconclusive; further: potency means the concentration at half of the fitted maximal effect; nearly all actives have a fitted effect of over 55% in size
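Purified human 12hLO (150 nM final) was preincubated with compounds for 15 min at room temperature in 25 mM Hepes pH 7.0, 0.01% Triton X-100, then reacted with 40 uM arachidonic acid for 30 min. Hydroperoxide was detected with ferrous iron/xylenol orange.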
ALDH1A1 block – inhibitors of human aldehyde dehydrogenase 1A1. P00352. hit rate 7.3% among 220,000. Purified ALDH1A1, NADH fluorescence, propionaldehyde substrate. AID 1030. Potency, µM (series often up to 75.3 µM), for the others: at the highest dose activity, negative = inhibition, actives largely listed as inhibitors;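 further: potency means the concentration at half of the fitted maximal effect; plate controls were no enzyme wells and a reference inhibitor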
The depositor's hits bear a star; u = inconclusive; x = no result given; [ ] = dose if it differs, or a comment. Unless noted, the call rests on the fitted dose curve; in most records, active means well fitted inhibition curve with a large enough effect (not every such curve was filed as active); inconclusive means small, poorly fitted or top-dose-only effect, or another doubt; inactive means no such curve, though single readings can be large or run the other way. Unless noted, on the % scale 0 is the no-effect control and ±100 the full control effect.

SMILES | HPGD inh | IMPase cell inh | IMPase Li cell | PNC inhibitor | ALOX12 inhib | ALDH1A1 block
O=C(/C(=C/O)N=Nc1ccccc1)c1ccncc1 | -23% | 9 | 25%[38.3 µM] | 4 | -14% | 1.3µM*
CCCNc1sc(S(=O)(=O)CCC)nc1S(=O)(=O)c1ccc(C)cc1 | x | x | 10% | x | x | 10µM*
COCCn1c(=O)c(-c2ccc(OC)cc2)nc2cnc(N3CCOCC3)nc21 | x | x | -13% | x | x | u
COc1ccccc1-c1cc(N(C)Cc2ccco2)ncn1 | x | x | 4% | x | x | u
N[C@H](CO)C(=O)NCC(=O)O | -3% | x | 5% | x | 0%[11.4 µM] | -5%[13.5 µM]
N#C/C(=C/c1ccc(O)c([N+](=O)[O-])c1)C(=O)Nc1ccccc1 | x | x | -4% | x | x | u
COCCN1C(=O)/C(=C/c2ccc(OCc3ccc(C(=O)O)cc3)c(OC)c2)SC1=Nc1ccccc1 | -8% | x | 7% | 39 | 3% | 1.1µM*
O=C(CSc1ccccc1Cl)c1ccco1 | -20% | 5 | 8%[38.3 µM] | -19 | -15% | -4%
COc1ccc(O[C@H]2C=C[C@@H](c3ccccc3)O[C@@H]2CON=C(C)C)cc1 | x | x | x | x | x | 3%[13.5 µM]
CCNc1ncc2nc(C)c(=O)n(CCc3ccccc3)c2n1 | x | x | 19% | x | x | u
COc1cc(C2NC(=O)c3ccccc3O2)cc(OC)c1OC (stereo unspecified) | u | 3 | 8%[38.3 µM] | 0 | -7% | u
Cc1ccc(SCc2[nH]nc3c2C2(C(=O)Nc4ccc([N+](=O)[O-])cc42)C(C#N)=C(N)O3)cc1 (stereo unspecified) | -22% | u | 3%[38.3 µM] | -12 | -25% | 13µM*
N[C@@H](C(=O)O)[C@@H](CC(=O)O)c1ccc(Cl)cc1 | x | x | -7% | x | x | 5%
CCCNC(=O)c1ccc2c(=O)n(Cc3ccco3)c(=S)[nH]c2c1 | x | x | -3% | x | x | 7.1µM*
O=S(=O)(c1ccccc1)N1CCC2(CC1)CN(Cc1ccccc1)C2 | -5% | x | 22% | x | 1% | 13%
NN(CC(=O)O)CC(=O)O | -1% | x | -5% | x | 4%[11.4 µM] | -5%[13.5 µM]
CCCCN1CCCC[C@H]1C(=O)Nc1c(C)cccc1C | -9% | u | 3% | x | 3%[0.00818 µM] | 5%
O=S(=O)(N/N=C/c1ccc(N2CCOCC2)cc1)c1ccccc1 | x | x | 20% | x | x | 10µM*
Cc1cc2ccccc2n1CCNC(=O)c1ccc(Br)o1 | x | x | -8% | x | x | 5.6µM*
C=CC(C)(C)c1[nH]c2ccccc2c1C1=C(O)C(=O)C(c2c[nH]c3c(CC=C(C)C)cccc23)=C(O)C1=O | 25µM* | 10 | 23% | x | u | u
Cc1nc(C)c(N)c(=O)[nH]1 | x | x | -2% | x | x | u
COc1cccc2c1C(=O)c1c(O)c3c(c(O)c1C2=O)C[C@](O)(C(=O)CO)C[C@H]3O[C@@H]1C[C@H](N)[C@H](O)[C@H](C)O1 | -10% | 0[20.6 µM] | 7% | x | -1%[25.6 µM] | -3%[20.9 µM]
Cc1noc(C)c1-c1cc(NC2CC2)ncn1 | -3% | x | 4% | x | -7% | -6%
CC(C)Cn1c(N)c(C(=O)CCl)c(=O)n(C)c1=O | -3% | x | -11% | u | 1% | 8.9µM*
Cc1nn(Cc2ccc(Cl)cc2)c(C)c1N | -6% | -1[0.0738 µM] | 1% | -5 | -1% | 8%
SMILES | HPGD inh | IMPase cell inh | IMPase Li cell | PNC inhibitor | ALOX12 inhib | ALDH1A1 block
CCOC(=O)/C(C)=C1\NC(C)(C)Cc2ccccc21 | 20µM* | x | 9% | 54 | -11% | u
Cc1ccc(C)c2c(SC(C)C(=O)NCc3ccco3)nc(-c3ccccc3)nc12 (stereo unspecified) | -22% | -12 | u | -100* | 29% | -1%
CC(C)OC(=O)[C@@H]1CC[C@H](C)[C@@H](CCCC=O)O1 | -9% | x | -14% | x | x | 1%
O=C(CSc1ccc(Cl)cc1)c1ccco1 | 25µM* | -1 | 17%[38.3 µM] | -12 | u | 13µM*
CO[C@H]1COC(=O)C/C=C\[C@H](C)[C@H](OC)COC(=O)[C@@H](C)COC(=O)C/C=C\[C@@H]1C | x | x | x | x | x | 4%[13.5 µM]
O=C(CSc1ccc2c(c1)OCCO2)NCc1ccccc1 | x | x | -2% | x | x | -10%
Cc1sc(NC(=S)NC(=O)c2ccco2)c(C(N)=O)c1C | x | x | -17% | x | x | 3.2µM*
Cc1c(NC(=O)c2ccc(OC(C)C)cc2)cccc1-c1nc2ncccc2o1 | x | -2 | x | x | x | x
O=C(/C=C/Nc1ccccc1F)c1cccs1 | -11% | 3 | 0% | -1 | 0% | u
Cc1ccc(CC2SC(=O)NC2=O)cc1Cl (stereo unspecified) | -22% | -11 | 5% | -100* | 24% | 32µM*
COc1ccc(CCNC(=O)c2ccc3c(c2)N=C(C)c2cc(C)ccc2S3)cc1OC | x | 10 | x | x | x | x
COc1ccc(N2C(=O)/C(=C/c3cccs3)NC2=S)cc1 | 3.5µM* | x | 16% | u | 1% | 3.2µM*
Cc1cc(C(F)F)n2ncc(C(=O)N3CCCCC3)c2n1 | 11µM* | u | -2% | -7 | 7% | 0%
Cc1ccc2nc(SCC(=O)N3c4ccccc4CC3C)c(C)cc2c1 (stereo unspecified) | -28% | u | u | -7 | 4% | 25µM*
Cc1cc(C(=O)N/N=C2\CCCc3ccccc32)c(C)o1 | -8% | x | 26% | -113* | 2% | -4%
COc1ccc(-c2nnc(SCC(=O)N3c4ccccc4Sc4ccccc43)o2)cc1 | -13% | -3 | 12% | -100* | 5% | 8%
COCCn1c(=O)c(-c2ccccc2)nc2cnc(Nc3ccccc3)nc21 | -3% | x | 4% | x | -2% | 2%
